Assay outcomes from PubChem BioAssay.
Rv3671c protease – inhibitors of M. tuberculosis serine protease Rv3671c; inhibition, % at 5.96 µM; 0.048% of 320,000 active; P9WHR9; in the data active = inhibition above about 38%;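 note: extracellular domain of Rv3671c used as enzyme; 0% = enzyme with DMSO and 100% = no enzyme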
Target sequence (P9WHR9 whole entry, looked up, the tested form may be a part): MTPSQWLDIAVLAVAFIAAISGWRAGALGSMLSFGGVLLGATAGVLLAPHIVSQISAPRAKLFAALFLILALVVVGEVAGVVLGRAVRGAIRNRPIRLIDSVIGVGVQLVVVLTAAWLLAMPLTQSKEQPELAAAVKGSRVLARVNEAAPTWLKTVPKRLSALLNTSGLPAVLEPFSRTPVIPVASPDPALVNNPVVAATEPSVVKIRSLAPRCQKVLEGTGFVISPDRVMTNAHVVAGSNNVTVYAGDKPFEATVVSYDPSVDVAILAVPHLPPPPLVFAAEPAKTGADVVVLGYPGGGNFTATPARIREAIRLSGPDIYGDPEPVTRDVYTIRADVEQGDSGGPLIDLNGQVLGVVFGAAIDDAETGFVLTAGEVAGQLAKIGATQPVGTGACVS
UGM FP inh – blocks M. tuberculosis UGM enzyme | P9WIQ1 | purified UGM, fluorescence polarization probe displacement | inhibition, % at 10 µM | 0.06% of 320,000 active; in the data active = inhibition above about 10%, passing the limit was not always enough
FadD28 binding – blocks FadD28 binding to the bisubstrate probe. fluorescence polarization. inhibition, % at 12.5 µM. 0.22% of 360,000 active; in the data active = inhibition above about 8.5%, passing the limit was not always enough
Mtb betalactam – beta-lactam sensitization of Mtb H37Rv. M. tuberculosis H37Rv growth with meropenem, percent inhibition. inhibition, % at 25 µM. 0.27% of 330,000 active. AID 434955; call rule not given here;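 note: growth measured after seven days incubation then overnight dye step; 0% = bacteria only wells and 100% = bacteria with antibiotic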
GDH-TPI counter – GDH-TPI coupled enzyme inhibition counter-screen | inhibition, % at 4.8 µM | AID 588335 | 1.2% of 360,000 active | GDH-TPI coupled enzyme counterscreen, NADH absorbance; in the data active = inhibition above about 30%;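 note: 0% = DMSO wells and 100% = wells lacking the enzyme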
Mtb FBA inh – Mtb fructose-bisphosphate aldolase inhibition; purified M. tuberculosis FBA, fluorescence read-out; inhibition, % at 1 µM; 2.3% of 360,000 active; in the data active = inhibition above about 27%;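 note: 0% = vehicle and 100% = reference inhibitor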
* hit, by the source's call. Hits are enriched below; roughly 3.7% of the tested compounds scored in any of these assays.

How did Cc1[nH]c2ccccc2c1/C=N\NC(=O)c1ccco1 do in these assays?
UGM FP inh: 1.5; FadD28 binding: -1.4; Mtb betalactam: -3.1; GDH-TPI counter: 56.7*; Mtb FBA inh: -2.8

How did COc1cccc(CN(C)C(=O)CCN(c2ccccc2)S(=O)(=O)c2ccc(C)cc2)c1OC do in these assays?
Rv3671c protease: 5.6; UGM FP inh: -1.3; FadD28 binding: -5.5; Mtb betalactam: -11.9; GDH-TPI counter: 3.5; Mtb FBA inh: -4.4

What do the screens show for `O=C(NNC(=S)Nc1ccc(Br)cc1)c1ccc(N2CCOCC2)c([N+](=O)[O-])c1`?
Rv3671c protease: 7.1; UGM FP inh: 3.3; FadD28 binding: 3.8; Mtb betalactam: 1.9; GDH-TPI counter: 26.7; Mtb FBA inh: 4.7

Results for O=C(Nc1ccc(C(=O)O)cc1)/C(=C\C=C\c1ccccc1)NC(=O)c1ccc(Br)cc1 ?
Rv3671c protease: -4.4; UGM FP inh: 1.9; FadD28 binding: -5.2; Mtb betalactam: 2.4; GDH-TPI counter: 31.1*; Mtb FBA inh: -0.7

How did Cn1c(N/N=C/c2c[nH]c3ccccc23)nc2ccccc21 do in these assays?
Rv3671c protease: 13.1; UGM FP inh: 0.0; FadD28 binding: inconclusive; Mtb betalactam: 66.2; GDH-TPI counter: 58.1*; Mtb FBA inh: 2.2

What do the screens show for `Cc1ccc(-c2nc3ncccc3o2)cc1NC(=O)c1ccco1`?
Rv3671c protease: 5.4; UGM FP inh: -0.5; FadD28 binding: -4.8; Mtb betalactam: -7.7; GDH-TPI counter: 3.0; Mtb FBA inh: -1.5

How did O=c1nc(/C=C/c2ccc(Cl)cc2Cl)cc(C(F)(F)F)[nH]1 do in these assays?
UGM FP inh: -2.4; FadD28 binding: -1.0; Mtb betalactam: 67.9; GDH-TPI counter: 41.4*; Mtb FBA inh: 2.3

How did CCNc1oc(-c2cccc3ccccc23)nc1C#N do in these assays?
Rv3671c protease: -5.2; UGM FP inh: 0.2; FadD28 binding: 0.7; Mtb betalactam: 7.7; GDH-TPI counter: 30.1; Mtb FBA inh: active

How did COc1ccc(C2CC(=O)c3c(O)cc(O)cc3O2)cc1O (stereo not drawn) do in these assays?
FadD28 binding: -6.6; GDH-TPI counter: 12.8; Mtb FBA inh: -1.9

How did CCOc1cc(S(=O)(=O)N2CCN(C(=O)c3ccco3)CC2)ccc1F do in these assays?
Rv3671c protease: 5.5; UGM FP inh: -0.7; FadD28 binding: -1.9; Mtb betalactam: -1.4; GDH-TPI counter: 5.7; Mtb FBA inh: 1.6

How did O=C(Nc1ccccc1)C1=C(Nc2ccccc2)CSC1 do in these assays?
FadD28 binding: 0.9; GDH-TPI counter: 1.3; Mtb FBA inh: 0.8

How did COc1ccc(N=Cc2c(O)[nH]c3ccccc23)cc1 do in these assays?
Rv3671c protease: -3.9; UGM FP inh: 4.1; FadD28 binding: 0.0; Mtb betalactam: 5.1; GDH-TPI counter: 17.4; Mtb FBA inh: -0.4

How did Cc1cccc(Nc2c([N+](=O)[O-])c(=O)oc3ccccc23)c1 do in these assays?
Rv3671c protease: 1.7; UGM FP inh: -0.5; FadD28 binding: -2.6; Mtb betalactam: -3.6; GDH-TPI counter: 31.7*; Mtb FBA inh: -4.1

What do the screens show for `c1coc(-c2nnc(-c3cccs3)o2)c1`?
Rv3671c protease: 10.2; UGM FP inh: -0.4; FadD28 binding: -3.0; Mtb betalactam: -20.2; GDH-TPI counter: 6.4; Mtb FBA inh: 149.5*

What do the screens show for `CCC1NC(=O)c2cccnc2-n2c1nc1cc(OC)c(OC)cc1c2=O` (stereo not drawn)?
FadD28 binding: -3.2; GDH-TPI counter: 14.4; Mtb FBA inh: 0.3

What do the screens show for `COc1ccccc1C1CCN(C(=O)c2ccc(C(C)(C)C)cc2)CC1`?
Rv3671c protease: 7.7; UGM FP inh: 1.2; FadD28 binding: -1.8; Mtb betalactam: 63.7; GDH-TPI counter: 4.0; Mtb FBA inh: -2.2

What do the screens show for `Cc1nc2ccc(NC(=O)c3cccs3)cc2s1`?
Rv3671c protease: -4.5; UGM FP inh: -2.2; FadD28 binding: -4.6; Mtb betalactam: 14.3; GDH-TPI counter: 2.4; Mtb FBA inh: -0.4

How did CSc1nc2nc(-c3ccccc3)cc(C(F)(F)F)n2n1 do in these assays?
Rv3671c protease: 4.8; UGM FP inh: 0.5; FadD28 binding: -3.9; Mtb betalactam: -6.5; GDH-TPI counter: 11.6; Mtb FBA inh: 36.8*

What do the screens show for `Cn1c(N)nc(N)c(NC=O)c1=O`?
FadD28 binding: -4.6; Mtb FBA inh: -2.5

What do the screens show for `O=C1CN(C(=O)COC(=O)c2ccccc2NCc2ccco2)c2ccccc2N1`?
Rv3671c protease: -15.3; UGM FP inh: -0.4; FadD28 binding: 0.0; Mtb betalactam: -1.4; GDH-TPI counter: 13.7; Mtb FBA inh: 61.4*

How did CCC(=O)N1N=C(c2cccs2)CC1c1ccco1 (stereo not drawn) do in these assays?
Rv3671c protease: -4.7; UGM FP inh: -0.4; FadD28 binding: -0.9; Mtb betalactam: -0.2; GDH-TPI counter: 1.8; Mtb FBA inh: 2.7

How did Cc1nc2sc(C#N)c(N)c2c2c1CCCC2 do in these assays?
Rv3671c protease: -13.4; UGM FP inh: 0.9; FadD28 binding: -3.0; Mtb betalactam: -4.0; GDH-TPI counter: -0.6; Mtb FBA inh: 36.0*

How did O=C(NC1CCCCC1)c1[nH]c(C(F)(F)F)nc1-c1ccccc1 do in these assays?
FadD28 binding: -2.9; Mtb FBA inh: 0.6

How did O=C(N/N=C/c1c[nH]c2ccccc12)c1cc(-c2ccccc2)n[nH]1 do in these assays?
Rv3671c protease: 7.4; UGM FP inh: 2.5; FadD28 binding: 5.8; Mtb betalactam: 54.0; GDH-TPI counter: 37.4*; Mtb FBA inh: -5.7

Results for N#CCCn1cc(C(=O)Nc2ccc([N+](=O)[O-])cc2)c(-c2ccccc2)n1 ?
Rv3671c protease: -3.5; UGM FP inh: 1.3; FadD28 binding: -4.5; Mtb betalactam: -3.9; GDH-TPI counter: 37.5*; Mtb FBA inh: -1.3

How did O=C(N/N=C/c1ccc([N+](=O)[O-])o1)c1ccccc1NS(=O)(=O)c1cccs1 do in these assays?
Rv3671c protease: 5.5; UGM FP inh: 0.9; FadD28 binding: 3.4; Mtb betalactam: 99.2; GDH-TPI counter: 32.5*; Mtb FBA inh: 0.9

Results for COc1ccc(-c2cc(C(F)(F)F)n3nc(C(=O)N4CCOCC4)nc3n2)cc1 ?
FadD28 binding: -0.1; GDH-TPI counter: 43.7*; Mtb FBA inh: 0.1

What do the screens show for `Cc1ccc(Nc2ccc(N)cc2S(=O)(=O)O)cc1`?
Rv3671c protease: -2.2; UGM FP inh: 0.5; FadD28 binding: 84.5*; Mtb betalactam: -3.6; GDH-TPI counter: 3.5; Mtb FBA inh: 18.3

Results for COc1nnc(-c2ccc(N3CCCCC3)c(NC(=O)COc3ccccc3)c2)c2ccccc12 ?
FadD28 binding: -4.4; GDH-TPI counter: 8.0; Mtb FBA inh: -0.9
